Measurements from PubChem BioAssay AID1159580 (chemical genetic matrix, 2015).
Where “and” joins values, the source holds several entries; their conditions need not be identical. Equal values may be shown once. Among all 5,500 compounds or so, about 2,000 (36%) were called active. Not shown: some 18% with an inconclusive outcome. The list shows a part of the results. Values without a mark were called inactive. No stated cut-off is given here; in the data, active means normalized growth mostly below about 0.91 (no sharp cut-off); inconclusive means no clear call, values can overlap the other calls; inactive means mostly above about 0.92.

Assay: chemical genetic growth profiling, strain panel (AID 1159580);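 further: tested at 20 µM; growth read once vehicle control cultures reached saturation at 30 °C; 1 = growth at the plate median or of vehicle wells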
Conditions: S. cerevisiae deletion strains, growth OD

`CC[N+](CC)(CC)CCOc1cccc(OCC[N+](CC)(CC)CC)c1OCC[N+](CC)(CC)CC` showed a normalized growth (locus YAL013W, strain DEP1, stronger effect = lower value) of 1.01, a normalized growth (locus YAL021C, strain ccr4, stronger effect = lower value) of 1.02 and a normalized growth (locus YAL026C, strain drs2, stronger effect = lower value) of 1.01. The normalized growth (locus YAL030W, strain snc1, stronger effect = lower value) was 1.02, the normalized growth (locus YAL040C, strain CLN3, stronger effect = lower value) was 1.01 and the normalized growth (locus YBL061C, strain skt5, stronger effect = lower value) was 1.02. It also gave a normalized growth (locus YBR009C, strain hhf1, stronger effect = lower value) of 1, a normalized growth (locus YBR021W, strain FUR4, stronger effect = lower value) of 1.01 and a normalized growth (locus YBR023C, strain chs3, stronger effect = lower value) of 1.02. The normalized growth (locus YBR171W, strain sec66, stronger effect = lower value) was 1.02, the normalized growth (locus YBR229C, strain ROT2, stronger effect = lower value) was 1.01 and the normalized growth (locus YBR231C, strain swc5, stronger effect = lower value) was 0.958. The normalized growth (locus YBR279W, strain paf1, stronger effect = lower value) was 1.03, the normalized growth (locus YCL011C, strain gbp2, stronger effect = lower value) was 1.02 and the normalized growth (locus YCL016C, strain dcc1, stronger effect = lower value) was 1.02. For the same compound, the normalized growth (locus YCL029C, strain bik1, stronger effect = lower value) was 1, the normalized growth (locus YCL061C, strain MRC1 (second series), stronger effect = lower value) was 0.999 and the normalized growth (locus YCL061C, strain MRC1, stronger effect = lower value) was 1.01. For the same compound, the normalized growth (locus YCL069W, strain vba3, stronger effect = lower value) was 1.01, the normalized growth (locus YCR088W, strain abp1, stronger effect = lower value) was 1.02 and the normalized growth (locus YDL005C, strain med2, stronger effect = lower value) was 1.03. The normalized growth (locus YDL035C, strain GPR1, stronger effect = lower value) was 1, the normalized growth (locus YDL040C, strain nat1, stronger effect = lower value) was 1.01 and the normalized growth (locus YDL074C, strain BRE1, stronger effect = lower value) was 1.02. The normalized growth (locus YDL101C, strain DUN1, stronger effect = lower value) was 1.01, the normalized growth (locus YDL134C, strain PPH21, stronger effect = lower value) was 1 and the normalized growth (locus YDL185W, strain tfp1, stronger effect = lower value) was 1.02. The normalized growth (locus YDL192W, strain arf1, stronger effect = lower value) was 1.01, the normalized growth (locus YDR001C, strain nth1, stronger effect = lower value) was 1.01 and the normalized growth (locus YDR069C, strain doa4, stronger effect = lower value) was 0.999. It also gave a normalized growth (locus YDR101C, strain arx1, stronger effect = lower value) of 0.996, a normalized growth (locus YDR137W, strain rgp1, stronger effect = lower value) of 1.05 and a normalized growth (locus YDR150W, strain NUM1, stronger effect = lower value) of 0.995. For the same compound, the normalized growth (locus YDR159W, strain sac3, stronger effect = lower value) was 0.965, the normalized growth (locus YDR162C, strain NBP2, stronger effect = lower value) was 1.01 and the normalized growth (locus YDR195W, strain ref2) was 0.983. For the same compound, the normalized growth (locus YDR297W, strain sur2, stronger effect = lower value) was 1.01, the normalized growth (locus YDR318W, strain mcm21, stronger effect = lower value) was 1.01 and the normalized growth (locus YDR334W, strain swr1, stronger effect = lower value) was 1.01. For the same compound, the normalized growth (locus YDR335W, strain msn5, stronger effect = lower value) was 1.01, the normalized growth (locus YDR363W, strain ESC2, stronger effect = lower value) was 1.02 and the normalized growth (locus YDR388W, stronger effect = lower value) was 1.01. For the same compound, the normalized growth (locus YDR392W, strain spt3, stronger effect = lower value) was 0.673 (active), the normalized growth (locus YDR502C, strain sam2, stronger effect = lower value) was 1 and the normalized growth (locus YEL003W, strain gim4, stronger effect = lower value) was 1.01. It also gave a normalized growth (locus YEL037C, strain rad23, stronger effect = lower value) of 1.01, a normalized growth (locus YEL061C, strain CIN8 (second series), stronger effect = lower value) of 1.01 and a normalized growth (locus YEL061C, strain CIN8, stronger effect = lower value) of 1.01. It also gave a normalized growth (locus YER002W, strain NOP16, stronger effect = lower value) of 0.986, a normalized growth (locus YER015W, strain faa2, stronger effect = lower value) of 0.994 and a normalized growth (locus YER016W, strain bim1, stronger effect = lower value) of 0.984. The normalized growth (locus YER110C, stronger effect = lower value) was 1.01, the normalized growth (locus YER111C, strain swi4, stronger effect = lower value) was 1.02 and the normalized growth (locus YER155C, strain BEM2 (second series), stronger effect = lower value) was 0.914. For the same compound, the normalized growth (locus YER155C, strain BEM2, stronger effect = lower value) was 1.02, the normalized growth (locus YER167W, strain BCK2, stronger effect = lower value) was 1.01 and the normalized growth (locus YFR010W, strain ubp6, stronger effect = lower value) was 1.01. For the same compound, the normalized growth (locus YGL078C, strain dbp3, stronger effect = lower value) was 1, the normalized growth (locus YGL086W, strain mad1, stronger effect = lower value) was 0.98 and the normalized growth (locus YGL167C, strain pmr1, stronger effect = lower value) was 1.02. For the same compound, the normalized growth (locus YGL173C, strain kem1, stronger effect = lower value) was 1.01, the normalized growth (locus YGL227W, strain vid30, stronger effect = lower value) was 1.03 and the normalized growth (locus YGL240W, strain doc1, stronger effect = lower value) was 0.994. For the same compound, the normalized growth (locus YGL248W, strain PDE1, stronger effect = lower value) was 1.01, the normalized growth (locus YGL253W, strain hxk2, stronger effect = lower value) was 1.01 and the normalized growth (locus YGR135W, strain pre9, stronger effect = lower value) was 1.03. The normalized growth (locus YGR229C, strain SMI1, stronger effect = lower value) was 1.05, the normalized growth (locus YGR252W, strain gcn5, stronger effect = lower value) was 0.969 and the normalized growth (locus YHR013C, strain ard1, stronger effect = lower value) was 1.02. The normalized growth (locus YHR027C, strain rpn1, stronger effect = lower value) was 1.01, the normalized growth (locus YHR030C, strain SLT2, stronger effect = lower value) was 1 and 1.01 and the normalized growth (locus YHR079C, strain IRE1 (second series), stronger effect = lower value) was 1.02. For the same compound, the normalized growth (locus YHR079C, strain IRE1, stronger effect = lower value) was 1.03, the normalized growth (locus YHR094C, strain hxt1, stronger effect = lower value) was 1.01 and the normalized growth (locus YHR129C, strain ARP1, stronger effect = lower value) was 1. For the same compound, the normalized growth (locus YHR142W, strain chs7, stronger effect = lower value) was 1.02, the normalized growth (locus YHR200W, strain rpn10, stronger effect = lower value) was 1.02 and the normalized growth (locus YIL066C, strain RNR3, stronger effect = lower value) was 1.01. For the same compound, the normalized growth (locus YIL073C, strain SPO22, stronger effect = lower value) was 1.05, the normalized growth (locus YIL125W, strain kgd1, stronger effect = lower value) was 1.01 and the normalized growth (locus YIR030C, strain dcg1, stronger effect = lower value) was 1.01. The normalized growth (locus YJL092W, strain hpr5, stronger effect = lower value) was 1.02, the normalized growth (locus YJL095W, strain BCK1 (second series), stronger effect = lower value) was 1.02 and the normalized growth (locus YJL095W, strain BCK1, stronger effect = lower value) was 1.02 and 0.997. The normalized growth (locus YJL115W, strain asf1, stronger effect = lower value) was 1.02, the normalized growth (locus YJL129C, strain trk1, stronger effect = lower value) was 1.01 and the normalized growth (locus YJL134W, strain LCB3, stronger effect = lower value) was 1.01. The normalized growth (locus YJL154C, strain vps35, stronger effect = lower value) was 1.01, the normalized growth (locus YJL164C, strain tpk1, stronger effect = lower value) was 1.03 and the normalized growth (locus YJL166W, strain qcr8, stronger effect = lower value) was 1.03. The normalized growth (locus YJL168C, strain set2, stronger effect = lower value) was 1.01, the normalized growth (locus YJL187C, strain SWE1 (second series), stronger effect = lower value) was 1.01 and the normalized growth (locus YJL187C, strain SWE1, stronger effect = lower value) was 1.02. The normalized growth (locus YJR043C, strain POL32, stronger effect = lower value) was 1.01.
